Whole data set: some 24,000 sequences, median “enrichment r” near 0.99, cut for the highest 2% near 3.7. Not all results are given here.
T1: UNK ZnF1-3 (human, UniProt Q9C0B0 31-174)
T1 sequence: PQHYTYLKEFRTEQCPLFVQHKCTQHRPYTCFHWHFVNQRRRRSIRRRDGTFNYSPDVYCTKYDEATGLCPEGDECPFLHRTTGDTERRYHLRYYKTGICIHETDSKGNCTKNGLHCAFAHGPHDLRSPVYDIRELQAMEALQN

B1: chr3:49066234:49066235:-_ENSG00000178035_ENST00000326739|hu_hu|FALSE|FALSE (ssRNA)
RNA: GGGAGUUCUACAGUCCGACGAUCAGAAGUCAGGUCCACCUGGUCUGCAGUGAAGUCGAUGUACCCAGGGAGAAUGAGAAAGUCAUUGUAGGUGAGGCCGUCUCCGCAGUUGAAGAGCUGCUGUGCUGUGAGUCCGUCGUCUGGCAACAGAGGAUUGAGCAUCA
B2: chr8:87366250:87366251:-_ENSMUSG00000003814_ENSMUST00000003912|mus_mus|FALSE|FALSE (ssRNA)
RNA: GGGAGUUCUACAGUCCGACGAUCGAGCAGAUGAAAUCUCAAGCCUAGGGCUUCUCCUCUACACCCCUGUUCCUAGAGUUGGAGGGUAGUGACCAAAAGAUGGAGAAAGGGAGGGACAGAAGGAAAAGAUGUUGAUUCAAAAAUCAACAGAGGAUUGAGCAUCA
B3: chr7:75932113:75932114:+_ENSG00000106211_ENST00000248553|hu_hu|hu_hu_hu_mus_False|28_98 (ssRNA)
RNA: GGGAGUUCUACAGUCCGACGAUCCUGCGACCACUCAUCCGGCAGCCGGGGCACCCCGAAAGCUUGAUCGAAGAGGCGGCUGUGUGCAGGGUACCAGUCCCGGAAUGCCCAGCUGGGCGGGCUCCGCAGCAGCGAGAAGGGCACCAACAGAGGAUUGAGCAUCA
B4: chr4:88367131:88367132:-_ENSMUSG00000070923_ENSMUST00000094993|mus_hu|motif|central (ssRNA)
RNA: GGGAGUUCUACAGUCCGACGAUCUUGGUAAUUGCUAGCUUCCAAAAGCAAAUUCACGCAGGUAUUGUCUGUUCUCAUGAAAUCGGCUGUCUGCACGUAAUUGAUGAGAUCCUGUGGUGUCAUCAGUGGAAAUCGAAUAUUCUUCAACAGAGGAUUGAGCAUCA
B5: chr8:104447970:104447971:+_ENSG00000164934_ENST00000297579|hu_hu|hu_hu_hu_mus_False|48_108 (ssRNA)
RNA: GGGAGUUCUACAGUCCGACGAUCAUAUACCUCCCUGCUUCGGCUCUUGUCCACAGGAAAGAUUCUAAUAGACUUAUCAAAGCUGGCAGACACAAACUCCUUCCCAGUGGGAGAGUAGUCCACAUCAAGUACUGCAGACACGUGCAACAGAGGAUUGAGCAUCA
B6: 31532532_31534450_220_CDS_ENSG00000082213_ENST00000325366|human|control|control (ssRNA)
RNA: GGGAGUUCUACAGUCCGACGAUCGAAAUGUAAAAAACUUACAUUACUGGCAGGAAGAUGCUUUGAGCCUAUGGCCCGGUAUAUAAAGGGUAGAACCUCCUGAUGAUCCUCCACCACCCACACUGGGAGCUUGGGGUAACGCCGCAACAGAGGAUUGAGCAUCA
B7: chr6:117881578:117881579:-_ENSG00000047932_ENST00000052569|hu_hu|motif|central (ssRNA)
RNA: GGGAGUUCUACAGUCCGACGAUCUUUAAUGUAGAAGAUGCCAUCUUUAUUUACAGGCUAAUAAAAAAAUAUUAAACUCAACGGGAUAUAAUACAUUAUCAUAAAUGCAAUAGAUUUGAGGCCAACCAUAAGUGUAAGACUGGACAACAGAGGAUUGAGCAUCA
B8: chr3:144353948:144353949:-_ENSMUSG00000037062_ENSMUST00000163279|mus_hu|FALSE|FALSE (ssRNA)
RNA: GGGAGUUCUACAGUCCGACGAUCACCAAACAACUCUGAAAAUAACCCAUCAAAACAUAAUAUUAAAAUCAUUUGAUUUCUGUUGGAAAACCAGGUAAACAUAGUUUAAAUGCGUUUUUGUCUAUGAAAGCAUUCAGAAAAUUCCAACAGAGGAUUGAGCAUCA
B9: chr7:134094464:134094465:+_ENSMUSG00000030683_ENSMUST00000106335|mus_hu|FALSE|FALSE (ssRNA)
RNA: GGGAGUUCUACAGUCCGACGAUCCUCCGUCUCCGUUUAUCUUUCCCUUUAAUUGUUUUUUUUUUUUUUUUUUUUUUCCUCGUAGGAGUCAGCAAAGAAAGACAAUUUCUCUGCCCCUUGGGAUGGAGGGGCAGAAUUGGGCUACAACAGAGGAUUGAGCAUCA
B10: chr19:3980662:3980663:-_ENSG00000167658_ENST00000309311|hu_mus|FALSE|FALSE (ssRNA)
RNA: GGGAGUUCUACAGUCCGACGAUCGAACACUCUACCAAAGGCAUAGAAGCGGCCUUUGUCAGAGGUUGGCACCAUCUUGGAAAUGUACAUCAUAAGUGGGCCUUUGGGGUCGCAGCUCUUAAUACCCAUGGCGGCCUCAUCGUCCAACAGAGGAUUGAGCAUCA
B11: chr16:45382771:45382772:-_ENSMUSG00000022661_ENSMUST00000163230|mus_mus|motif|central (ssRNA)
RNA: GGGAGUUCUACAGUCCGACGAUCGAGAGUGUUAUUGUGGGCCCAAUGGAUAGGGAGAGCAUGCUUUUGUAAAGAUGUGAACGGCUCACUAAGACUAACAAUAUUGCCUAAGUGCUAUAAAAAUAAGUUAAAUGGACACAUUACCAACAGAGGAUUGAGCAUCA
B12: chr6:44218825:44218826:+_ENSG00000096384_ENST00000371646|hu_hu|FALSE|FALSE (ssRNA)
RNA: GGGAGUUCUACAGUCCGACGAUCGUUGUUCUUUUUCUUCUUGUUCUCAAAAAGGUCAAAGGGAGCCCGACGAGGAAUAAAUAGCAAUGCCCUGAAUUCCAACUGACCUUCUACAGAAAAGUGCUUGACUGCCAAGUGGUCUUCCAACAGAGGAUUGAGCAUCA
B13: chr10:115881139:115881140:-_ENSG00000165813_ENST00000369287|hu_hu|motif|central (ssRNA)
RNA: GGGAGUUCUACAGUCCGACGAUCAUAAAAAUAUUUUCACCAGGGUAGCAUAUAUAACAACAUUUACAUUAUUAAGGAUUCGGUUUUUUUCUUUUACUGAUAAAUCUUGGUUUAAAUUUGCAUGUAACAAUUUUUAGAAAAUAACAACAGAGGAUUGAGCAUCA
B14: chr4:62795864:62795865:+_ENSMUSG00000028358_ENSMUST00000107415|mus_hu|motif|central (ssRNA)
RNA: GGGAGUUCUACAGUCCGACGAUCCAGAGUCUAAAUCAAAUCUGAAGAAACAAAAUGAACCCCCAAACAAGGUAAAAAUUGCGGAAAUGUUAGGGAGAGAAAUUAUUAGGGAGUGGAGACAGUAUCUAUACUUCUCUGAAAAAUCAACAGAGGAUUGAGCAUCA
B15: chr1:44133529:44133530:+_ENSG00000066135_ENST00000372396|hu_hu|FALSE|FALSE (ssRNA)
RNA: GGGAGUUCUACAGUCCGACGAUCAAACUCAGCUGCUUCUGGCGUGGGCAGAGUAUGGUCAAUAACUGUGUUGUCCUUCCCAGCUUUCCAAAGUUUGUACCUUUCUGGCUGGAACUUUCUCACAAACACAUCCAUGGAGAUCUUCAACAGAGGAUUGAGCAUCA
B16: chr7:149068622:149068623:-_ENSMUSG00000025139_ENSMUST00000001950|mus_hu|mus_mus_mus_hu_False|28_108 (ssRNA)
RNA: GGGAGUUCUACAGUCCGACGAUCGUGCAGGUACUGAGUGUGGCUUGUGGUCUGUCCUGGGUUAGAGUUGUUAAUAUCACGGAACAUACCAUCUAGAACGUUCCAGUCUGCCUGACUACCUUCAUUCCCAAUGGAGAAGAAAUCCAACAGAGGAUUGAGCAUCA
B17: chr12:111867003:111867004:+_ENSMUSG00000018707_ENSMUST00000018851|mus_hu|FALSE|FALSE (ssRNA)
RNA: GGGAGUUCUACAGUCCGACGAUCCACCAGCAUAUUUAUCUUCAUGUAACCUUUCAGAAGCCUCUGAACAAACUCAUAGGACGCAUACUGUCGCAACCGGGCAGGGAAGCUUUUCAGCUGGUUCAGGAGGGCAUCCAAAUUUUGCAACAGAGGAUUGAGCAUCA
B18: chr18:32579733:32579734:+_ENSMUSG00000024381_ENSMUST00000025239|mus_mus|motif|central (ssRNA)
RNA: GGGAGUUCUACAGUCCGACGAUCUUUAUGGAAGUUUUCCUCCAGACCCGCGAUGCUCUGGAACGUGUUGACAUAGAAACCGGCACGGCUGUUCCACAGGGAUGGCAGCUCCUCCUGCAGAUCCACGUUCAUCUCCUCGAACACCAACAGAGGAUUGAGCAUCA
B19: chr8:27055589:27055590:-_ENSMUSG00000037260_ENSMUST00000037609|mus_hu|FALSE|FALSE (ssRNA)
RNA: GGGAGUUCUACAGUCCGACGAUCUUCCCUUUAACAAAGGCUGCUUCAGUCCUCCCUGCAGGCCUACUAGAGUCUUCCAGCAGCACAUCUCAGUGGGAGCCAUCAGAUUUUCCAAAAAAUCUUCUUUCUAUAGAGGAUGUAGGCCAACAGAGGAUUGAGCAUCA
B20: chr16:94690093:94690094:+_ENSMUSG00000040785_ENSMUST00000117648|mus_hu|mus_mus_mus_hu_True|28_38 (ssRNA)
RNA: GGGAGUUCUACAGUCCGACGAUCGGGCUGGGAUGACGGACACACAGCCUCGAUUCCAGGGGGAAAAAGUCUUAGUCGAUACUAAUUAAAAAGUGUUUUUAUAAUUGAUUACCAAAAUUACAUCUAUAAAAGAUGAAAAGCAAACAACAGAGGAUUGAGCAUCA
B21: chr12:16048344:16048345:+_ENSG00000023734_ENST00000419869|hu_hu|hu_hu_hu_mus_True|18_18 (ssRNA)
RNA: GGGAGUUCUACAGUCCGACGAUCAGAUCGUCCAUAAGUAAUAACCAAAAUCUCUCCUUCAGGAAUAUACUCCAUGCUGCUAACAGACAUAUUAAAAUUCAGAGAUUUCACUUCUGUCAUAGUAGCAUGAUCCCAGAGCCGAACCAACAGAGGAUUGAGCAUCA
B22: chr5:134191040:134191041:+_ENSG00000181904_ENST00000394976|hu_hu|motif|central (ssRNA)
RNA: GGGAGUUCUACAGUCCGACGAUCAAAAGCAGCAGUGCCACAGCCAUAACCAAGAUCGGCAAGACGGGAUAGAGCUUUAAUGCGGCCUGGAGGUCUGCCUGGGCUGACUUUGUAUCCCGCAGCUUUAGUUGUCCCCAAAGGUCUCAACAGAGGAUUGAGCAUCA

Each binder was assayed against T1, UNK ZnF1-3 (assay: nsRBNS (natural sequence RNA bind-n-seq); RBNS binding buffer (assumed for nsRBNS): 25 mM Tris pH 7.5, 150 mM KCl, 3 mM MgCl2, 0.01% Triton X-100, 500 ug/ml BSA, 20 U/ml SUPERase-In, 4 C; UNK is unkempt and MSI1 is Musashi-1; names of the RNAs are library labels; protein concentration not given here; high values mean tight binding).
For B1, the binding signal was 1.62 enrichment R. B2 showed a binding signal of 1.61 enrichment R. B3 was tested, and the binding signal was 0.901 enrichment R. B4 was tested, and the binding signal was 0.896 enrichment R. With B5 the binding signal was 1 enrichment R. In the case of B6, the binding signal is reported as 0.807 enrichment R. Work on B7 yielded a binding signal of 1.5 enrichment R. For B8, the binding signal was 0.744 enrichment R. Binder B9 has a binding signal of 1.16 enrichment R. With B10 the binding signal was 1.18 enrichment R. Binder B11 has a binding signal of 2.47 enrichment R. B12 gave a binding signal of 0.931 enrichment R. B13 showed a binding signal of 2.85 enrichment R. Binder B14 has a binding signal of 1.32 enrichment R. With B15 the binding signal was 0.628 enrichment R. Binder B16 has a binding signal of 0.859 enrichment R. B17 was tested, and the binding signal was 1.13 enrichment R. For B18, the binding signal was 0.625 enrichment R. B19 gave a binding signal of 1.28 enrichment R. For B20, the binding signal was 1.26 enrichment R. With B21 the binding signal was 0.977 enrichment R. With B22 the binding signal was 1.39 enrichment R.
